Bioassay records: PubChem BioAssay, National Center for Advancing Translational Sciences (NCATS)
Shown are actives, neighbours in structure and some others; about 9.3% of the full set was active somewhere.
Sm TGR block: blocks Schistosoma mansoni thioredoxin glutathione reductase; purified TGR, DTNB reduction, TNB absorbance 405 nm; Potency, µM (doses to about 114 µM), without a hit: at the top dose activity change, negative = inhibition, most hits filed as inhibitors; 360,000 compounds, 3% hits; further: potency means the concentration at half of the fitted maximal effect; nearly all actives have a fitted effect of over 60% in size
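Kinetic colorimetric format: TGR-catalysed, NADPH-driven DTNB reduction monitored via TNB absorbance. Enzyme dispensed at 20 nM; compound exposure 15 min at room temperature before reaction start.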
HCV inhibitor: HCV inhibition; Huh7.5.1 HCVcc-Cre infection, luciferase reporter, 44 h; Potency, µM (doses to about 41.8 µM), without a hit: at the top dose activity change, negative = inhibition, usual class: inhibitors; 340,000 compounds, 3.4% hits; further: potency means the concentration at half of the fitted maximal effect
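Whole-lifecycle infectious HCVcc-Cre system; cells 1,000/well, compound then virus (~0.5 moi) added 4 h after plating, 44 h culture. Luciferase read 15 sec following 15 min substrate incubation, room temp.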
VACV Venus inh: vaccinia inhibition (Venus reporter). Vaccinia virus Venus reporter expression, fluorescence. 330,000 compounds, 0.46% hits. Potency, µM (series often up to 36.5 µM), inactives show at the highest dose activity change, negative = inhibition, actives largely listed as inhibitors; calls by dose curve; tested in A549 cells; further: potency means the concentration at half of the fitted maximal effect; nearly all actives have a fitted effect of over 30% in size
VACV mCherry inh: vaccinia inhibition (mCherry reporter); 310,000 compounds, 0.63% hits; Vaccinia virus mCherry reporter infection, fluorescence; Potency, µM (doses to about 36.5 µM), without a hit: at the highest dose activity change, negative = inhibition, most hits filed as inhibitors; calls by dose curve; tested in A549 cells; further: potency means the concentration at half of the fitted maximal effect; nearly all actives have a fitted effect of over 35% in size
FMDV inh: antivirals against foot and mouth disease virus | FMDV antiviral cell-based qHTS | AID 1159524 | 410,000 compounds, 1.2% hits | Potency, µM (highest dose often 57.9 µM), for inactives: at the highest dose activity change, negative = inhibition, actives largely listed as inhibitors; calls by dose curve; tested in HEK293T cells; further: read-out not given here; potency means the concentration at half of the fitted maximal effect; nearly all actives have a fitted effect of over 45% in size
HCMV antiviral: blocks human cytomegalovirus replication. 410,000 compounds, 4.5% hits. HFF cells, HCMV-luciferase reporter, 72 h; stronger effect = lower value. activity change, negative = inhibition, % at 57.5 µM. AID 1259415; in the data active means activity change below about -60%; inconclusive means no clear call, values can overlap the other calls; inactive means above about -39%
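Compounds were evaluated in HFFs infected with an HCMV luciferase reporter virus (MOI 1 PFU/cell). Luciferase in lysates collected 72 h post infection served as the replication measure.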
Numbers without * were called inactive; i = inactive; u = inconclusive; x = no result given; [ ] = remark or other dose. Unless noted, the call rests on the fitted dose curve; in most records, active means well fitted curve in the direction sought with a large enough effect; inconclusive means small, poorly fitted or top-dose-only effect, or another doubt; inactive means no such curve, though single readings can be large; an effect the other way counts as inactive or inconclusive. On the % scale 0 is the no-effect control and ±100 the full control effect.

SMILES	Sm TGR block	HCV inhibitor	VACV Venus inh	VACV mCherry inh	FMDV inh	HCMV antiviral
COc1ccc(NS(=O)(=O)c2cc(NC(=O)[C@@H](NC(=O)c3ccccc3)C(C)C)ccc2C)cc1	1%	u	-29%	-16%	59%	-87*
COc1ccccc1NC(=O)c1ccccc1NC(=O)c1ccccn1	-1%	0%	-14%	-3%	-10%	-31
Cc1cccc(CNc2cc(-c3ccccc3C)ncn2)c1	x	x	-18%	-5%	-25%	x
N#CC1=C(N)C(C#N)(C#N)C(c2cccnc2)C2CCCC=C12 (configuration not stated)	-26%	x	x	x	x	x
O=C(Nc1cccc2cccnc12)c1csc([C@@H]2O[C@H](CO)[C@H](O)[C@H](O)[C@H]2O)n1	x	x	5%	14%	-12%	-99*
NC(=O)Nn1c(CCC(=O)O)ccc1-c1ccc(F)cc1	50µM*	14%	x	x	-16%	-93*
CCOn1c(-n2nc(C)cc2C)nc2ccccc2c1=O	-7%	23%	x	x	14%	-26
CCCC(=O)N1CCC1(C)C(=O)NS(=O)(=O)c1ccc(OC)cc1 (configuration not stated)	x	x	-2%	-4%	-9%	7
O=C1C(Cl)=C(NCCc2ccccc2)C(=O)N1CCc1ccccc1	-3%	2%	7%	-2%	30%	29
Cc1cc(N2CCC(C(=O)N3CCN(c4cccc(C)c4C)CC3)CC2)n2ncnc2n1	2%	u	-29%	u	-16%	-89*
O=C(NCCc1cccc(F)c1)C1CCN(S(=O)(=O)c2ccccc2)CC1	5%	-7%	x	x	-16%	-36
COc1cc(/C=N/NC(=O)CN2CCCCC2)ccc1OCc1ccccc1	0%	5%	u	-23%	39%	u
Cc1cc(OCC(=O)NN2C(=O)c3ccccc3C2=O)ccc1Cl	15%	4%	x	x	-20%	-7
CC(=O)N1CCc2c(sc(NC(=O)C3CCCN3S(=O)(=O)c3cccs3)c2C(N)=O)C1 (configuration not stated)	0%	-17%	-11%	i	28µM*	-7
COCC(=O)N1CCC[C@@]2(CCN(C(=O)Nc3cccc(F)c3)C2)C1	x	x	x	x	6%	x
COc1ccc(-n2c(C)cc(C(=O)CSc3ccc(NC(C)=O)cc3)c2C)cc1	-8%	-6%	-23%	i	0%	8
CCc1cccc2c(=O)c(C(=O)N3CCOCC3)c[nH]c12	0%	15%	-8%	-13%	0%	-35
CCOc1ccc(NC(=O)Cc2cccc3ccccc23)c([N+](=O)[O-])c1	-1%	-1%	-4%	-18%	-15%	-74*
CCOC(=O)C1CCCN(C(=O)c2cc3c(Cl)nc4ccccc4c3s2)C1 (configuration not stated)	-3%	x	-15%	-11%	u	-77*
Cc1cc(C)n(CC(=O)NNC(=O)CCCOc2ccc(Cl)cc2C)n1	5%	-13%	-21%	-23%	-21%	-61*
Oc1cc2c(cc1O)[C@H](c1ccccc1)CNCC2	x	x	x	x	-19%	x
CCO[C@@H]1OC(C(=O)Nc2ccccc2)=C[C@H](c2ccc(Br)cc2)[C@H]1CCCO	0%	-20%	-9%	13%	-16%	-16
O=C(CCNS(=O)(=O)c1ccccc1Cl)N1CCN(c2ccccn2)CC1	-4%	u	-9%	-5%	2%	7
COC(=O)C1=CN(c2ccc(F)cc2)C=C(C(=O)OC)C1c1ccc(O)cc1	-1%	11µM*	-11%	-14%	-7%	-25
CC(C)(C)c1ccc(NC(=O)COC(=O)C2(C)CC2(Cl)Cl)cc1 (configuration not stated)	3%	11µM*	x	x	20%	36
CCN(CC)S(=O)(=O)c1cc(NC(=O)Cc2ccsc2)ccc1C	3%	13µM*	u	u	0%	-28
Cc1ccccc1Nc1cc(C(=O)NC2CCC(C)CC2)c2ccccc2n1 (configuration not stated)	11%	x	-22%	-14%	43%	-78*
